In the library only some 14% were active in any assay of this set; here they are far more common.
Lassa entry inh – inhibitors of Lassa virus binding or cell entry. 1.2% of 300,000 active. AID 540256. Lassa virus pseudotype entry inhibition, cell reporter. Potency, µM (series often up to 37.9 µM), for the others: at the top dose activity change, negative = inhibition, usual class: inhibitors; calls by dose curve; tested in HEK293 cells; note: potency is the fitted concentration of half-maximal effect; nearly all actives have a fitted effect of over 50% in size
Marburg entry inh – blocks Marburg virus binding to or entry into cells; 1.8% of 300,000 active; Marburg virus pseudotyped entry inhibition, cell reporter; AID 540276; Potency, µM (series often up to 37.8 µM), for inactives: top-dose activity change, negative = inhibition, actives largely listed as inhibitors; calls by dose curve; tested in HEK293 cells; note: potency is the fitted concentration of half-maximal effect
HCMV antiviral – human cytomegalovirus inhibition; HFF cells, HCMV-luciferase reporter, 72 h; active compounds read low; AID 1259415; activity change, negative = inhibition, % at 57.5 µM; 4.5% of 410,000 active; in the data active = activity change below about -60%; inconclusive = no clear call, values can overlap the other calls; inactive = above about -39%
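Human foreskin fibroblasts infected with luciferase-reporter HCMV at MOI 1 PFU/cell, compounds at two doses. Luciferase measured 72 h post infection; normalized to buffer-only basal and Salinomycin (10uM) controls.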
Pf growth 48h – inhibits P. falciparum growth in the first generation, 48 h; Potency, µM (titrated, usually from 28.7 µM), for the others: top-dose activity change, negative = inhibition, actives largely listed as inhibitors; 5.9% of 310,000 active; AID 504832; P. falciparum luciferase growth in erythrocytes, 48 h; note: potency is the fitted concentration of half-maximal effect
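Read-out is firefly luciferase luminescence from an integrated reporter in P. falciparum, so falling signal marks reduced parasite growth. Infected erythrocytes were at 2% hematocrit and 0.1% parasitemia (final) in Albumax-supplemented RPMI 1640.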
Pf growth 96h – P. falciparum growth inhibition at 96 hours; Potency, µM (titrated, usually from 28.7 µM), inactives show at the highest dose activity change, negative = inhibition, usual class: inhibitors; 6.9% of 320,000 active; AID 504834; P. falciparum luciferase reporter growth, 96 h; note: potency is the fitted concentration of half-maximal effect
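P. falciparum expressing integrated firefly luciferase grown in erythrocytes (2% hematocrit, 0.05% parasitemia final) with compounds for 96 hours at 37 C, 5% CO2. Growth inhibition read as loss of luminescence after adding luciferase detection reagent.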
HCV inh – inhibitors of hepatitis C virus infection. Huh7.5.1 HCVcc-Cre infection, luciferase reporter, 44 h. Potency, µM (doses to about 41.8 µM), without a hit: at the highest dose activity change, negative = inhibition, hits mostly inhibitors. 3.4% of 340,000 active. AID 651820; note: potency is the fitted concentration of half-maximal effect
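Infectious HCVcc-Cre (~0.5 moi) was added to cells just after compound, with cells seeded 4 h earlier at 1,000 per well. Luciferase activity after 44 h culture reported infection; substrate was incubated 15 min at room temperature before reading.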
Numbers without * were called inactive; ? = inconclusive; / = no result shown; [ ] = dose if it differs, or a comment. Unless noted, calls come from the whole dose curve; as a rule, active = well fitted inhibition curve with a large enough effect; inconclusive = small, poorly fitted or top-dose-only effect, or another doubt; inactive = no such curve, though single readings can be large or run the other way. % is set by controls: 0 for no effect and ±100 for the full control effect.

SMILES	Lassa entry inh	Marburg entry inh	HCMV antiviral	Pf growth 48h	Pf growth 96h	HCV inh
Cc1ccc(C(=O)NC(=S)NNC(=O)c2ccccc2O)cc1	-27%	?	-81*	/	-6%	?
C=CCC1(C#N)C(SC)=NC2=C(C(=O)CC(C)(C)C2)C1c1ccc(Br)cc1 (centres undefined)	?	?	?	2.9µM*	?	12%
CC1CC(C)CN(C(=O)CSC2=Nc3ccccc3C3=NC(Cc4c[nH]c5ccccc45)C(=O)N23)C1 (centres undefined)	2.6µM*	?	/	/	5.2µM*	-25%
COc1ccc(NC(=O)c2cn(CC(C)C)c(=O)c3cc(OC)c(OC)cc23)cc1Cl	-7%[46.1 µM]	?	-15	/	/	/
C=Cn1cc[n+](CC(=O)c2cc(C(C)(C)C)c(O)c(C(C)(C)C)c2)c1	/	/	?	6.6µM*	2.1µM*	?
Cc1ccc(C(C(=O)NCc2ccco2)N(C(=O)CNC(=O)c2cccs2)c2c(C)cc(C)cc2C)cc1 (centres undefined)	?	?	-78*	?	1%	?
CC(=O)O[C@@H]1N=C(c2ccccc2)c2ccccc2NC1=O	/	15%	/	/	/	/
COc1ccc(-c2cc(OC(=O)c3ccc(F)cc3)c3c(C)oc(C)c3c(=O)c2)cc1OC	8%[46.1 µM]	?	1	/	/	/
CC1CC(OC(=O)C2CCN(S(=O)(=O)c3ccc(F)cc3)CC2)C(=O)O1 (centres undefined)	10%	-17%[46.1 µM]	-13	?	13%	15%
Cc1cccc(N2CCN(C(=O)COc3cc(=O)n(C)c4ccccc34)CC2)c1C	?	-8%	-23	12µM*	?	?
CN1/C(=C\C(=O)Nc2ccc(F)cc2)C(C)(C)c2ccccc21	-14%	-3%	-4	5.2µM*	?	-9%
O=C(c1cnn2c(C(F)(F)F)cc(-c3ccccc3)nc12)N1CCCc2ccccc21	0%	-17%	57	-10%	/	12%
Cc1ccc(-c2ccc(C(=O)NCc3ccccc3)o2)c2ccccc12	6.5µM*	34%	-6	?	10µM*	?
CCNC(=S)NS(=O)(=O)c1ccc(CC)cc1	0%	?	-95*	7%	?	28%
Cc1ccc(NC(=S)N(CCN2CCOCC2)Cc2ccccc2F)cc1Cl	?	6%	?	12µM*	?	-8%
CCC1CN(C(=O)N2CCC(C(=O)NCCC3=CCCCC3)CC2)c2cc(C)ccc2O1 (centres undefined)	-20%[46.1 µM]	/	129	/	/	/
CC(C)CC(=O)NC(=S)Nc1ccc(CN2CCOCC2)cc1	25%[46.1 µM]	?	26	-2%	?	0%
CCCNC(=O)c1onc(CSc2ccc(F)c(F)c2)c1C(=O)NCCC	/	/	34	/	/	?
CC(NC(=O)Cc1ccc(NC(=O)N2CCCCc3ccccc32)cc1)c1ccccc1 (centres undefined)	?	/	-4	/	/	/
COc1ccc(-c2ccc(C#N)c(SCC(=O)Nc3sc4c(c3C#N)CCC4)n2)cc1OC	15µM*	?	-88*	/	?	?
CCN(CC)S(=O)(=O)c1ccc(C)c(NC(=O)COc2ccc3c(C)cc(=O)oc3c2)c1	1%	?	-4	2%	14%	-4%
C=Cn1cc[n+](CC(=O)c2ccc(-c3ccccc3)cc2)c1	-24%[46.1 µM]	12%[46.1 µM]	-63*	1.5µM*	?	?
COc1ccc([C@H]2CC(=O)C=C(c3ccc(Oc4ccccc4)cc3)C2)cc1OC	/	/	-64*	?	?	5.6µM*
Cc1ccc(COC(=O)c2ccc(-c3nnn(Cc4ccc(C)cc4)n3)cc2)cc1	-7%[46.1 µM]	-15%[46.1 µM]	1	/	/	/
Cc1nc2ccccc2n1CC(=O)NC1CCCCCC1	/	/	-62*	-13%	?	?
Cc1cc(C[n+]2ncsc2N)c2ncccc2c1	22%[46.1 µM]	?	-21	-36%	-90%	-19%
CCOc1cc(N2CCOCC2)c(OCC)cc1NC(=O)c1ccc(C)cc1	/	-25%[46.1 µM]	?	?	-25%	?
COc1ccc(/C(N)=N/OC(=O)c2ccco2)cc1	7.1µM*	?	79	379%	33%	16%

Assay outcomes (PubChem)
